As usually defined, the inhibition is the change of the read-out against control, counted positive when it falls.

Active and inactive are the calls of the source.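 The calls were made as follows, unless noted: active = inhibition of the reporter signal at or above 50%; inactive = inhibition below 50%.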

Assay [1] in a line: inhibitors of TNFa-induced NFkB p65 translocation, primary screen, imaging, HUVEC, MLSMR starter and 10KST1 sets (AID 438;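 active = inhibition above 20% together with a positive visual image hit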;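 also: compound added about 3h40 before a 20 min TNFalpha stimulation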;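 as to inhibition: signal is the nuclear over cytoplasmic p65 intensity ratio per well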). As to conditions: HUVEC TNFa-induced p65 nuclear translocation; cell count: measured here: nuclei count (cytotoxicity indicator), at 2.08 µM; inhibition: at 2 µM, stronger effect = higher value, 0% TNFa-plus-vehicle, 100% no-TNFa wells.
Assay [2] in a line: inhibitors of mutant huntingtin aggregation, primary screen, imaging, exon1htt(103Q)mCFP cells, high-content imaging (AID 483;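 active = visual image review flags a hit and inhibition of aggregation exceeds 20%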;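 also: compound exposure lasted 3 days before fixation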;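 as to nuclei count: percent of the per-plate median nuclei count of sample wells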). As to conditions: exon1htt(103Q)mCFP cell line, aggregate imaging, at 2 µM; inhibition of aggregation: stronger effect = higher value; nuclei count: measured here: cell count, toxicity.
Assay [3] can be described thus: inhibitors of E-selectin induction by TNFa, primary screen, imaging, HUVEC, immunofluorescence, MLSMR starter and 10KST1 sets (AID 487;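 active = visually confirmed hit in the image check and inhibition above 20%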;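 as to inhibition: signal is fraction of cell area covered by stained E-selectin grains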;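 as to nuclei count: 100% = median nuclei count of all wells on the same plate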). As to conditions: HUVEC TNFalpha-induced E-selectin immunofluorescence imaging, at 2 µM; inhibition: stronger effect = higher value; nuclei count: measured here: cell number, toxicity.
Assay [4] has as its target Voltage-gated potassium channel subunit beta-2 (Rattus norvegicus) (UniProt P62483). Kind of assay: KvBeta enzyme negative modulators, primary screen, biochemical, NADPH fluorescence (AID 622;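 active = fluorescence slope higher than the sample average by over 3 SD, cut at about -0.22 in these data, passing the limit was not always enough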;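 also: slope of raw intensity against log time taken from 70 to 1610 s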). The following applies: recombinant KvBeta, 4-cyanobenzaldehyde reduction, at 10 µM, stronger effect = higher value.
The target is the same in assay [5]. Kind of assay: KvBeta positive modulators, primary screen, biochemical, NADPH fluorescence (AID 623;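 active = NADPH fluorescence slope more negative than the mean of all samples by about 3 SD, 99.7% confidence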;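 also: fluorescence intensity change per second fitted from 20 to 320 s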). As to conditions: Recombinant KvBeta, NADPH fluorescence decrease slope, 10 min; at 10 µM; stronger effect = lower value.
Assay [6] deals with Alpha-2C adrenergic receptor (Homo sapiens) (UniProt P18825). Kind of assay: modulators of alpha2C/GIRK thallium flux, primary screen, cell-based, HEK293 alpha2C/GIRK1/2 (AID 624;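 active = fluorescence slope after compound addition differing from the mean of all screened samples at 99.7% confidence, in either direction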;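 also: slope of fluorescence ratio to pre-addition baseline per second over 15 to 24 s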). As to conditions: thallium flux BTC fluorescence, at 10 µM, actives lie on both sides.
Sequence of Alpha-2C adrenergic receptor (Homo sapiens) (P18825 whole entry, looked up): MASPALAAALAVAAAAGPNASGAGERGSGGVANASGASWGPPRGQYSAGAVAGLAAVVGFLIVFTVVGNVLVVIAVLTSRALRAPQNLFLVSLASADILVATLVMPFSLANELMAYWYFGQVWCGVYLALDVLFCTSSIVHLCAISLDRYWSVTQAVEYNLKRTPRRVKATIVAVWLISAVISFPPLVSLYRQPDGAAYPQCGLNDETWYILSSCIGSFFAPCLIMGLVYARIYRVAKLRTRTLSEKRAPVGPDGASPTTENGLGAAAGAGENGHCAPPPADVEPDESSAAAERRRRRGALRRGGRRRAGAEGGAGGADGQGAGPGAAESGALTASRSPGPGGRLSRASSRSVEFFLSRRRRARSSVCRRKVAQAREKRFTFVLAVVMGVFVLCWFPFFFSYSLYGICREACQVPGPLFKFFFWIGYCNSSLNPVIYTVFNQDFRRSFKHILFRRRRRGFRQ
The nature of assay [7]: inhibitors of Sendai virus-induced IRF3 signaling, primary screen, TLR/RLR signaling modifier project, cell-based, Sendai virus stimulus, luciferase, 10K MLSCN set (AID 602276;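 active = inhibition at or above 50% at 10 µM; inactive = inhibition below 50%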;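 also: firefly luciferase from ISG56 promoter only with Renilla not read in this screen; 0% = Sendai virus plus DMSO and 100% = medium plus DMSO without virus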). The following applies: HEK293 RL24 IRF3 luciferase reporter, at 10 µM, stronger effect = higher value. A general note: In a reporter assay the amount or activity of a reporter protein is the signal.
Assay [8] in a line: inhibitors of poly I:C-induced TLR3 signaling, primary screen, cell-based, poly I:C stimulus, luciferase, 10K MLSCN set (AID 602277). The following applies: HEK293-TLR3 RL24 IRF3 luciferase reporter, at 10 µM, stronger effect = higher value.

Sequence of Voltage-gated potassium channel subunit beta-2 (Rattus norvegicus) (P62483 whole entry, looked up): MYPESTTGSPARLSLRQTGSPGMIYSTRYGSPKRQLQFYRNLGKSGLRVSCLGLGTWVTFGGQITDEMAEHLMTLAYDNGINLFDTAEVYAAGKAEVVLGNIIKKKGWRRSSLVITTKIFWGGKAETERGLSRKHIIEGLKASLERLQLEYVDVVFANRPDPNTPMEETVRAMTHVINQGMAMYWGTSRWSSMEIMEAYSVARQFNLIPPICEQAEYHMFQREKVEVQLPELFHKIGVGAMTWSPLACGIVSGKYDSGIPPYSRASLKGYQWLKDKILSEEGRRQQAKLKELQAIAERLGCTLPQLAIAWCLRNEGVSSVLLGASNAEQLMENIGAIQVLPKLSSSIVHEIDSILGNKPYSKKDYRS

Consider `Cc1nc2ccccc2c(=O)n1CC(=O)N1CCOCC1`, for which the cell count in assay [1] was determined as 558. The inhibition was -17.1% (inactive) in assay [1], 22.8% (inactive) in assay [3], 14.1% (inactive) in assay [7] and 13.2% (inactive) in assay [8]. The inhibition of aggregation in assay [2] was 11.6% (inactive). Further, the results for the nuclei count in assay [2] and in assay [3] were 78.3% and 89.9%, respectively. Also, the fluorescence slope in assay [4] is -0.503 (inactive). In assay [5], the NADPH fluorescence slope was -4.9e-05 (inactive). Also, in assay [6], the slope was 0.00461 (inactive).

Turning to `CCN(c1cccc(C(F)(F)F)c1)S(=O)(=O)c1ccc2c(c1)CCN2C(=O)C1CC1`, the cell count in assay [1] worked out at 495. Besides, the inhibition in assay [1] was 2.7% (inactive); in assay [3], -51.5% (inactive); in assay [7], -11.8% (inactive); in assay [8], -25.9% (inactive). The inhibition of aggregation in assay [2] was 3.1% (inactive). The nuclei count in assay [2] came to 97.3%; in assay [3], 104%. For the same compound, the fluorescence slope in assay [4] is -0.405 (inactive). Moreover, the NADPH fluorescence slope in assay [5] was -4.7e-05 (inactive). Besides, the slope in assay [6] was 0.00287 (inactive).

Regarding `Cc1ccnc(NC(=O)C2CCC(CNc3c(N4CCCC4)c(=O)c3=O)CC2)c1` (stereo not drawn), the cell count in assay [1] came to 544. Besides, the inhibition in assay [1] is 4.4% (inactive); in assay [3], -31.3% (inactive); in assay [7], 4.3% (inactive); in assay [8], 18.4% (inactive). In addition, the inhibition of aggregation in assay [2] is -2.5% (inactive). The figures for the nuclei count in assay [2] and in assay [3] were 113% and 98.8%, respectively. The fluorescence slope in assay [4] was -0.598 (inactive). For the same compound, the NADPH fluorescence slope in assay [5] was -2.9e-05 (inactive). The slope in assay [6] was 0.00671 (inactive).

On to `CCc1ccc(NC(=O)CSc2nnc(Cc3cccn3C)n2-c2ccc(OC)cc2)cc1`, for which the cell count in assay [1] was 891. For the same compound, the inhibition was 7.4% (inactive) in assay [1], -54.1% (inactive) in assay [3], 20.1% (inactive) in assay [7] and 23.6% (inactive) in assay [8]. Moreover, the inhibition of aggregation in assay [2] is -2.2% (inactive). The nuclei count in assay [2] amounted to 111%; in assay [3] it was 117%. For the same compound, the fluorescence slope in assay [4] is -0.609 (inactive). The NADPH fluorescence slope in assay [5] is 1.4e-05 (inactive). In addition, in assay [6], the slope was 0.00529 (inactive).

Regarding `O=C1CCCC2=C1C1(CCCC1)N=C(Nc1nc3ccccc3s1)N2`, the cell count in assay [1] was determined as 687. Further, the inhibition in assay [1] was -4.4% (inactive); in assay [3], -39.4% (inactive); in assay [7], 10.1% (inactive); in assay [8] it was 2.82% (inactive). The inhibition of aggregation in assay [2] was -42.8% (inactive). The nuclei count turned out to be 139% in assay [2] and 117% in assay [3]. The fluorescence slope in assay [4] was -0.257 (inactive). Besides, the NADPH fluorescence slope in assay [5] is -9.3e-06 (inactive). Also, the slope in assay [6] is 0.00377 (inactive).

On to `CN(Cc1ccco1)C(=O)Cn1c(=O)oc2cc(S(=O)(=O)NCc3ccccc3)ccc21`, for which the cell count in assay [1] came to 924. Also, the inhibition is 2.8% (inactive) in assay [1], -17.8% (inactive) in assay [3], 13.5% (inactive) in assay [7] and 10.8% (inactive) in assay [8]. Besides, the inhibition of aggregation in assay [2] was 20.1% (inactive). In addition, the figures for the nuclei count in assay [2] and in assay [3] were 104% and 96.6%, respectively. Also, the fluorescence slope in assay [4] is -0.55 (inactive). Moreover, the NADPH fluorescence slope in assay [5] is 2.5e-05 (inactive). For the same compound, the slope in assay [6] is 0.00749 (inactive).

With `CCc1ccccc1OCCCCN1CCCC1`, the cell count in assay [1] worked out at 454. In addition, the inhibition in assay [1] is -4.1% (inactive); in assay [3] it was -88.7% (inactive); in assay [7], -4.55% (inactive); in assay [8] it was -12.9% (inactive). In addition, the inhibition of aggregation in assay [2] is 10.6% (inactive). In addition, the nuclei count in assay [2] worked out at 89.5%; in assay [3], 75.1%. For the same compound, in assay [4], the fluorescence slope was -0.518 (inactive). Moreover, the NADPH fluorescence slope in assay [5] is -4.4e-05 (inactive). Moreover, the slope in assay [6] was 0.00548 (inactive).

On to `COc1ccccc1NC(=O)Cc1noc(CSc2cc(C)c3ccccc3n2)n1`, for which the cell count in assay [1] is 572. The inhibition in assay [1] is -12.8% (inactive); in assay [3] it was -160% (inactive); in assay [7], 6.32% (inactive); in assay [8] it was -8.68% (inactive). For the same compound, the inhibition of aggregation in assay [2] is 25.7% (inactive). In addition, the nuclei count in assay [2] came out at 81.6%; in assay [3], 95.9%. Also, in assay [4], the fluorescence slope is -0.337 (inactive). Besides, the NADPH fluorescence slope in assay [5] was -5.3e-05 (inactive). Besides, the slope in assay [6] was 0.00168 (inactive).

With `[N-]=[N+]=CC(=O)CC(c1ccccc1)N1C(=O)c2ccccc2C1=O` (stereo not drawn), the cell count in assay [1] turned out to be 229. Further, the inhibition in assay [1] is 0.5% (inactive); in assay [3], -39.5% (inactive); in assay [7], -5% (inactive); in assay [8] it was -29.5% (inactive). Also, the inhibition of aggregation in assay [2] was 10.4% (inactive). In addition, the nuclei count in assay [2] is 58.6%; in assay [3] it was 115%. For the same compound, in assay [4], the fluorescence slope was -0.609 (inactive). In addition, the NADPH fluorescence slope in assay [5] is -2.1e-05 (inactive). For the same compound, the slope in assay [6] was 0.00641 (inactive).

For the compound `O=C(Nc1nc(-c2ccccn2)cs1)C1CC1`, in assay [1], the cell count was determined as 673. Also, the inhibition in assay [1] was -3.3% (inactive); in assay [3], -21% (inactive); in assay [7] it was -68.6% (inactive); in assay [8], -114% (inactive). Also, the inhibition of aggregation in assay [2] was 2.7% (inactive). In addition, the nuclei count is 94.5% in assay [2] and 115% in assay [3]. The fluorescence slope in assay [4] was -0.482 (inactive). In addition, the NADPH fluorescence slope in assay [5] is -7.5e-05 (inactive). Also, the slope in assay [6] is 0.00645 (inactive).

As for `O=C(NCCN1C(=O)C2C3C=CC(C3)C2C1=O)Nc1ccccn1` (stereo not drawn), the cell count in assay [1] came to 635. Further, the inhibition is 0.8% (inactive) in assay [1], -12.9% (inactive) in assay [3], 7.16% (inactive) in assay [7] and 16.9% (inactive) in assay [8]. The inhibition of aggregation in assay [2] was 12.9% (inactive). The nuclei count in assay [2] came out at 72.4%; in assay [3] it was 108%. Further, in assay [4], the fluorescence slope is -0.603 (inactive). In addition, the NADPH fluorescence slope in assay [5] is 1.9e-05 (inactive). Besides, the slope in assay [6] is 0.00714 (inactive).

As for `CC(=O)N1CCc2cc(Br)cc(S(=O)(=O)NCCCN3CCCC(C)C3)c21` (stereo not drawn), in assay [1], the cell count came to 379. The inhibition in assay [1] is 0.3% (inactive); in assay [3] it was -170% (inactive); in assay [7], -7.41% (inactive); in assay [8], 12.2% (inactive). The inhibition of aggregation in assay [2] is -1.8% (inactive). Moreover, the nuclei count in assay [2] was determined as 104%; in assay [3], 96%. In assay [4], the fluorescence slope was -0.47 (inactive). The NADPH fluorescence slope in assay [5] is 1.8e-05 (inactive). Moreover, the slope in assay [6] was 0.00613 (inactive).

On to `CCN(CC)CCNC(=O)c1ccc(CS(=O)(=O)c2ccc(Br)cc2)o1`, for which the cell count in assay [1] worked out at 655. Moreover, the inhibition in assay [1] is 11.2% (inactive); in assay [3], 21.7% (inactive); in assay [7], 7.79% (inactive); in assay [8] it was 25.7% (inactive). Also, the inhibition of aggregation in assay [2] was -11.8% (inactive). The nuclei count in assay [2] was determined as 103%; in assay [3], 117%. Moreover, the fluorescence slope in assay [4] was -0.611 (inactive). Moreover, in assay [5], the NADPH fluorescence slope was -3.9e-05 (inactive). Besides, the slope in assay [6] is 0.00568 (inactive).
